Results reported in PubChem BioAssay AID1018 (Sanford-Burnham Center for Chemical Genomics, 2008).
Out of some 200,000 compounds screened, about 15 (0.007%) were called active. For the sample, actives were picked, then their nearest neighbours and some compounds at random. Values without a mark were called inactive. Cut-off read from the data, not from the text of the source: active = displacement above about 50%; inactive = the rest.

Each molecule was assayed against E3 ubiquitin-protein ligase XIAP (Homo sapiens) (UniProt P98170) (assay: small molecules displacing peptide from XIAP – biochemical, IAP family, fluorescence polarization (AID 1018)). Conditions: XIAP BIR domain, at 20 µM, active compounds read high.
E3 ubiquitin-protein ligase XIAP (Homo sapiens), sequence (P98170 whole entry, looked up, the tested form may be a part): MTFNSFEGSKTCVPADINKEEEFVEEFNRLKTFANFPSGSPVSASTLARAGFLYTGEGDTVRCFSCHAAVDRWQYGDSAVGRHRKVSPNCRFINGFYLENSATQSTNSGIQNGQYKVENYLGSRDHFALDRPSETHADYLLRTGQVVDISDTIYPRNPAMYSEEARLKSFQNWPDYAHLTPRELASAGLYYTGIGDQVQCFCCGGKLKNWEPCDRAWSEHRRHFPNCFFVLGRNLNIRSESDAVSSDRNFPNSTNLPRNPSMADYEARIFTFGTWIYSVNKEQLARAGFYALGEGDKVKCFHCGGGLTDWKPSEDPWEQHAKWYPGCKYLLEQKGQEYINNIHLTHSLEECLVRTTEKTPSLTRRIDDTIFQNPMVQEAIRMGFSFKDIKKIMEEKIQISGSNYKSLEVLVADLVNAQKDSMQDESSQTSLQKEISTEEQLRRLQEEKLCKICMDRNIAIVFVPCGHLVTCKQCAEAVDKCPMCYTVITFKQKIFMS
`CN1C(=O)N(C)C(=O)C2(Cc3ccccc3N3CCOCC32)C1=O` (stereo not given) gave a displacement of -5.1%.
With `CN1C(=O)N(C)C(=O)C2(Cc3cc(N)ccc3N3CCN(c4ccccc4F)CC32)C1=O` (stereo not given) the displacement was 55.4% (active).
With `Cc1ccc(-c2nc3ccccc3c(=O)n2-c2ccccn2)cc1` the displacement was -3%.
`CCCCCSc1cc(OC)c(CCN(C)C)cc1OC` gave a displacement of -2.2%.
`CN1C(=O)NC(=O)[C@]2(Cc3ccccc3N3CCN(c4ccccc4)CC32)C1=O` (stereo not given in full) showed a displacement of -2.4%.
